PubChem BioAssay (NCI)
Compounds without any hit were thinned out: in the full panel of roughly 79,000, 15% have a hit. Active and inactive are the calls of the source. No stated cut-off is given here; in the data, active means growth inhibition above about 70%; inactive means the rest.

Legend:
[1] = NCI Yeast Anticancer Drug Screen. Data for the rad52 strain (AID 147);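 further: 0% = growth of vehicle-treated control cultures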; conditions: S. cerevisiae rad52 mutant growth inhibition, stronger effect = higher value
Outline: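 Yeast strain carrying a DNA damage repair alteration was exposed to test compounds. Growth inhibition was measured relative to vehicle-treated controls.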

[2] = NCI Yeast Anticancer Drug Screen. Data for the wt1 strain (AID 149);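 further: 0% = growth of vehicle-treated wt1 cultures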; conditions: S. cerevisiae wt1 strain (SPY 50644) growth inhibition, stronger effect = higher value
Outline: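 Measured: growth of wt1 yeast under compound versus vehicle treatment, reported as inhibition.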

[3] = NCI Yeast Anticancer Drug Screen. Data for the rad50EPP+ strain (AID 151);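 further: 0% = growth of vehicle-treated control cultures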; conditions: S. cerevisiae rad50 mutant strain, stronger effect = higher value
Outline: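 Yeast strain carrying rad50 alteration (rad50EPP+) exposed to compounds; growth inhibition measured relative to vehicle-treated controls.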

[4] = NCI Yeast Anticancer Drug Screen. Data for the mgt1 strain (AID 153); conditions: S. cerevisiae mgt1 mutant growth inhibition, stronger effect = higher value
Outline: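 Yeast mgt1 strain (DNA repair/cell-cycle alteration panel) exposed to compounds; growth inhibition measured relative to vehicle-treated controls.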

[5] = NCI Yeast Anticancer Drug Screen. Data for the rad50 strain (AID 155);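 further: 0% = growth of vehicle-only cultures of the same strain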; conditions: S. cerevisiae rad50 strain growth inhibition, stronger effect = higher value
Outline: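 Growth of the mutant yeast was measured after compound exposure and referenced to vehicle-treated cultures.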

[6] = NCI Yeast Anticancer Drug Screen. Data for the mec2-1 strain (AID 157); conditions: S. cerevisiae mec2-1 strain, stronger effect = higher value
Outline: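 mec2-1 yeast strain, carrying an alteration in DNA damage repair or cell cycle control, was exposed to compounds; growth inhibition was measured relative to vehicle-treated controls.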

[7] = NCI Yeast Anticancer Drug Screen. Data for the rad14 strain (AID 159);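 further: 0% = growth of vehicle-treated control cultures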; conditions: S. cerevisiae rad14 strain growth inhibition, stronger effect = higher value
Outline: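 Here, inhibition of yeast growth was measured after compound exposure, using a strain with a genetic defect in DNA damage repair and vehicle-treated cultures as the reference.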

[8] = NCI Yeast Anticancer Drug Screen. Data for the sgs1 mgt1 strain (AID 161);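 further: 0% = growth of cultures given vehicle only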; conditions: S. cerevisiae sgs1 mgt1 strain, stronger effect = higher value
Outline: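 This yeast growth screen uses a strain with defined DNA-repair lesions; compound-treated growth is compared with vehicle-treated growth.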

[9] = NCI Yeast Anticancer Drug Screen. Data for the CLN2oe strain (AID 163);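 further: 0% = growth of vehicle-only control cultures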; conditions: S. cerevisiae CLN2oe strain, stronger effect = higher value
Outline: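 Yeast cells carrying a defined cell-cycle control alteration were exposed to test compounds. Growth inhibition was scored against vehicle-treated control cultures.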

[10] = NCI Yeast Anticancer Drug Screen. Data for the cln2 rad14 strain (AID 165);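 further: 0% = growth equal to vehicle treated cultures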; conditions: S. cerevisiae cln2 rad14 strain, stronger effect = higher value
Outline: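 Yeast carrying cln2 and rad14 alterations (cell cycle control and DNA damage repair) were exposed to compounds. Growth inhibition was measured against vehicle-treated controls.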

[11] = NCI Yeast Anticancer Drug Screen. Data for the bub3 strain (AID 167); conditions: S. cerevisiae bub3 mutant strain, stronger effect = higher value
Outline: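 Whole-cell yeast assay. The mutant strain was incubated with compounds, and growth inhibition was determined by comparison with vehicle-treated cells.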

[12] = NCI Yeast Anticancer Drug Screen. Data for the mlh1 strain (AID 171);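 further: 0% = growth of vehicle-treated control cultures of the same strain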; conditions: S. cerevisiae mlh1 strain growth inhibition, stronger effect = higher value
Outline: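 Yeast carrying a defined genetic alteration in DNA damage repair or cell cycle control were exposed to test compounds. Growth inhibition was measured relative to vehicle-treated controls.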

[13] = NCI Yeast Anticancer Drug Screen. Data for the sgs1 strain (AID 173);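 further: 0% = growth of vehicle-only control cultures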; conditions: S. cerevisiae sgs1 mutant, stronger effect = higher value
Outline: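 Yeast mutant strains carrying defined defects in DNA damage repair or cell cycle control were exposed to test compounds. Growth inhibition was scored against vehicle-treated controls.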

[14] = NCI Yeast Anticancer Drug Screen. Data for the mlh1 rad18 strain (AID 175); conditions: S. cerevisiae mlh1 rad18 strain growth inhibition, stronger effect = higher value
Outline: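 Growth inhibition of the yeast strain was measured after compound exposure and expressed relative to vehicle-treated controls. The strain carries defined defects in DNA damage repair.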

[15] = NCI Yeast Anticancer Drug Screen. Data for the rad18 strain (AID 177); conditions: S. cerevisiae rad18 mutant growth inhibition, stronger effect = higher value
Outline: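 Yeast carrying a defined DNA damage repair alteration were exposed to compounds. Growth inhibition was expressed relative to vehicle-treated controls.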

[16] = NCI Yeast Anticancer Drug Screen. Data for the wt2 strain (AID 169);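 further: 0% = growth of vehicle-treated yeast cultures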; conditions: S. cerevisiae wt2 strain growth inhibition, stronger effect = higher value
Outline: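 Yeast cells were exposed to test compounds, and growth inhibition was measured relative to vehicle-treated controls.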

[17] = at 5.0 µM (retest, dose inferred, filed as 0.5)
[18] = at 50.0 µM (retest, dose inferred, filed as 5.0)

Measured: growth inhibition

O=C1c2cccc3cc([N+](=O)[O-])cc(c23)C(=O)N1CCN1CCCC1
active: [1]; at 33.0 µM 90% | [1]; at 100.0 µM 94% | [3]; at 33.0 µM 73% | [3]; at 100.0 µM 83% | [5]; at 33.0 µM 88% | [5]; [18] 95% | [5]; at 100.0 µM 91% | [15]; at 100.0 µM 73%
inactive: [1]; at 1.2 µM 33% | [1]; at 3.7 µM 61% | [1]; at 11.0 µM 63% | [2]; at 1.2 µM 8% | [2]; at 3.7 µM 8% | [2]; at 11.0 µM 0% | [2]; at 33.0 µM 3% | [2]; at 100.0 µM 25% | [3]; at 1.2 µM 13% | [3]; at 3.7 µM 23% | [3]; at 11.0 µM 39% | [4]; at 1.2 µM -6% | [4]; at 3.7 µM 10% | [4]; at 11.0 µM 8% | [4]; at 33.0 µM 7% | [4]; at 100.0 µM 44% | [5]; at 1.2 µM 16% | [5]; at 3.7 µM 48% | [5]; [17] 11% | [5]; at 11.0 µM 62% | [5]; at 50.0 µM 66.7% | [6]; at 1.2 µM 5% | [6]; at 3.7 µM 5% | [6]; [17] 11% | [6]; at 11.0 µM -3% | [6]; at 33.0 µM -4% | [6]; [18] 30% | [6]; at 50.0 µM 28.1% | [6]; at 100.0 µM 38% | [7]; at 1.2 µM 12% | [7]; at 3.7 µM 11% | [7]; at 11.0 µM 14% | [7]; at 33.0 µM 5% | [7]; at 100.0 µM 28% | [8]; [17] 8% | [8]; [18] 12% | [8]; at 50.0 µM -14.2% | [9]; at 1.2 µM 7% | [9]; at 3.7 µM 25% | [9]; at 11.0 µM 25% | [9]; at 33.0 µM 39% | [9]; at 100.0 µM 61% | [10]; [17] 9% | [10]; [18] 36% | [10]; at 50.0 µM -15.8% | [11]; at 1.2 µM 9% | [11]; at 3.7 µM 20% | [11]; [17] 9% | [11]; at 11.0 µM 13% | [11]; at 33.0 µM 17% | [11]; [18] 12% | [11]; at 50.0 µM -11.2% | [11]; at 100.0 µM 35% | [12]; at 1.2 µM 0% | [12]; at 3.7 µM 20% | [12]; at 11.0 µM -4% | [12]; at 33.0 µM 18% | [12]; at 100.0 µM 39% | [13]; at 1.2 µM 0% | [13]; at 3.7 µM 0% | [13]; at 11.0 µM 2% | [13]; at 33.0 µM 19% | [13]; at 100.0 µM 50% | [14]; [17] 3% | [14]; [18] 18% | [14]; at 50.0 µM -41.9% | [15]; at 1.2 µM 24% | [15]; at 3.7 µM 23% | [15]; at 11.0 µM 33% | [15]; at 33.0 µM 15%

CC(=O)C1(O)Cc2c(O)c3c(c(O)c2C(OC2CC(N)C(O)C(C)O2)C1)C(=O)c1ccccc1C3=O (stereo not given)
active: [1]; at 1.2 µM 82% | [1]; at 3.7 µM 92% | [1]; at 11.0 µM 95% | [1]; at 33.0 µM 96% | [1]; at 100.0 µM 97% | [2]; at 11.0 µM 88% | [2]; at 33.0 µM 96% | [2]; at 100.0 µM 98% | [3]; at 3.7 µM 92% | [3]; at 11.0 µM 97% | [3]; at 33.0 µM 98% | [3]; at 100.0 µM 98% | [4]; at 11.0 µM 92% | [4]; at 33.0 µM 97% | [4]; at 100.0 µM 98% | [5]; at 1.2 µM 86% | [5]; at 3.7 µM 92% | [5]; at 11.0 µM 94% | [5]; at 33.0 µM 97% | [5]; [18] 85% | [5]; at 50.0 µM 89.4% | [5]; at 100.0 µM 98% | [6]; at 11.0 µM 90% | [6]; at 33.0 µM 95% | [6]; at 50.0 µM 92.9% | [6]; at 100.0 µM 98% | [7]; at 11.0 µM 89% | [7]; at 33.0 µM 96% | [7]; at 100.0 µM 97% | [8]; at 50.0 µM 91% | [9]; at 11.0 µM 93% | [9]; at 33.0 µM 98% | [9]; at 100.0 µM 99% | [10]; at 50.0 µM 87.9% | [11]; at 11.0 µM 91% | [11]; at 33.0 µM 97% | [11]; at 50.0 µM 90.2% | [11]; at 100.0 µM 98% | [16]; at 11.0 µM 93% | [16]; at 33.0 µM 98% | [16]; at 100.0 µM 99% | [12]; at 11.0 µM 90% | [12]; at 33.0 µM 96% | [12]; at 100.0 µM 98% | [13]; at 11.0 µM 93% | [13]; at 33.0 µM 97% | [13]; at 100.0 µM 98% | [15]; at 11.0 µM 94% | [15]; at 33.0 µM 96% | [15]; at 100.0 µM 98%
inactive: [2]; at 1.2 µM 25% | [2]; at 3.7 µM 31% | [3]; at 1.2 µM 55% | [4]; at 1.2 µM 4% | [4]; at 3.7 µM 45% | [5]; [17] 24% | [6]; at 1.2 µM 15% | [6]; at 3.7 µM 50% | [6]; [17] -32% | [6]; [18] 47% | [7]; at 1.2 µM -4% | [7]; at 3.7 µM 33% | [8]; [17] -25% | [8]; [18] 65% | [9]; at 1.2 µM -1% | [9]; at 3.7 µM 46% | [10]; [17] -15% | [10]; [18] 41% | [11]; at 1.2 µM -7% | [11]; at 3.7 µM 8% | [11]; [17] -42% | [11]; [18] 16% | [16]; at 1.2 µM 2% | [16]; at 3.7 µM 27% | [12]; at 1.2 µM 1% | [12]; at 3.7 µM 22% | [13]; at 1.2 µM -14% | [13]; at 3.7 µM 60% | [14]; [17] -33% | [14]; [18] 54% | [15]; at 1.2 µM 1% | [15]; at 3.7 µM 60%

Nc1ccc(S(=O)(=O)Nc2ccc(Nc3c4ccccc4nc4ccccc34)cc2)cc1
inactive: [1]; at 1.2 µM 21% | [1]; at 3.7 µM 69% | [2]; at 1.2 µM 2% | [2]; at 3.7 µM 19% | [2]; at 11.0 µM 18% | [2]; at 33.0 µM 18% | [2]; at 100.0 µM 43% | [3]; at 1.2 µM 8% | [3]; at 3.7 µM 56% | [4]; at 1.2 µM 4% | [4]; at 3.7 µM 4% | [4]; at 11.0 µM 3% | [4]; at 33.0 µM 13% | [4]; at 100.0 µM 50% | [5]; at 1.2 µM 22% | [5]; at 3.7 µM 66% | [5]; [17] 59% | [6]; at 1.2 µM 0% | [6]; at 3.7 µM 11%
active: [1]; at 11.0 µM 88% | [1]; at 33.0 µM 93% | [1]; at 100.0 µM 95% | [3]; at 11.0 µM 77% | [3]; at 33.0 µM 76% | [3]; at 100.0 µM 79% | [5]; at 11.0 µM 86% | [5]; at 33.0 µM 93% | [5]; [18] 87% | [5]; at 50.0 µM 79.1% | [5]; at 100.0 µM 94%
